Screening data deposited in PubChem BioAssay by several laboratories.
FGF22 binding – FGF22 (human) thermal shift binding. 340,000 tested, 1.5% active. recombinant FGF22 thermal shift, SYPRO orange fluorescence; percent of sucrose octasulfate shift, DMSO zero. activity (Tm shift, normalised), % at 9.99 µM. Q9HCT0. AID 651658;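 active = mean Tm shift, scaled 0 neutral to 100 positive control, at about 1.3% or above, every replicate too, limit read from the data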
Target sequence (Q9HCT0 whole entry, looked up): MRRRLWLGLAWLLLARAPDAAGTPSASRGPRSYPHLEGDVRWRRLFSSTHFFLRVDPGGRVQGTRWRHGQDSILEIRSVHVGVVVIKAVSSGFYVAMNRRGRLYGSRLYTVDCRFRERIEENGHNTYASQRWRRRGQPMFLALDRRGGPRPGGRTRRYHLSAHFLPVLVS
MLL AF4-AF9 inh – MLL-AF4/AF9 protein interaction inhibition. P42568. AlphaScreen, biotin-AF4 peptide binding to FLAG-AF9. inhibition, % at 10 µM. 350,000 tested, 0.47% active. AID 651704;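 active = every replicate reaching a set inhibition limit, whatever the replicate mean, cut at about 25% in these data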;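 also: 0% = plate neutral control median and 100% = total signal loss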
MITF act – activators of MITF-driven TRPM1 promoter activity in SK-MEL-5 cells; SK-MEL-5 TRPM1-promoter luciferase, 24 h; % of positive control, neutral wells = 0; activation, % at 12.5 µM; 300,000 tested, 0.75% active;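 active = mean activation of at least 80% with every replicate also reaching 80%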;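 also: 0% = neutral control wells and 100% = parthenolide positive control wells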
SMARCA2 activ – increases SMARCA2 function in MMTV reporter cells | MG213 cells, MMTV-luciferase reporter, dexamethasone, overnight | activation, % at 9.1 µM | AID 652017 | 370,000 tested, 1% active; in the data active = activation above about 7.8%;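 also: 0% = vehicle wells and 100% = reference activator wells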
Wnt bcat act – Wnt/beta-catenin pathway activation. Wnt/beta-catenin reporter cell assay, activator, plate reader. activation, % at 9.35 µM. 300,000 tested, 1.2% active. AID 743398; in the data active = activation above about 30%, passing the limit was not always enough;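 also: 0% = neutral control wells and 100% = positive control wells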
esBAF inh – inhibitors of esBAF chromatin remodeling in mouse ES cells; Bmi1-luciferase knock-in reporter, 24 h; 100% = twice the neutral-well signal; reporter increase, % at 12.5 µM; 350,000 tested, 2% active; AID 602393; in the data active = activation above about 40%;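 also: 0% = median of the plate's neutral control wells and 100% = double that signal; a rise in the Bmi1 reporter signal indicates esBAF inhibition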
SMARCA2 conf – confirmation of SMARCA2 (BRM) function activators. shares compounds with SMARCA2 activ. MG213 cells, MMTV-luciferase with dexamethasone, luminescence, overnight; MG213 cells expressing E1A, Rb sequestered; DMSO wells 0%, reference activator 100%. activation, % at 9.1 µM. 3,500 tested, 30% active;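 active = activation above its plate's cutoff, the mean activation of tested wells plus 3 SD, cut at about 7.9% in these data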
GAL4-VP16 Luc – GAL4-VP16 reporter activation counter-screen; activation, % at 9.1 µM; shares compounds with SMARCA2 activ; 3,500 tested, 41% active; HEK293 GAL4-VP16 pG5luc reporter, luciferase luminescence; scaled: DMSO wells 0%, SAHA wells 100%; AID 686939;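 active = activation above the solvent-only control well mean plus 3 SD, averaged across control plates, cut at about 5.2% in these data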
The depositor's hits bear a star; . = no result given. In the library only some 4.3% were active in any assay of this set; here they are far more common.

SMILES	FGF22 binding	MLL AF4-AF9 inh	MITF act	SMARCA2 activ	Wnt bcat act	esBAF inh	SMARCA2 conf	GAL4-VP16 Luc
NC(=O)c1sc2nc3c(cc2c1N)CCCCCC3	0.0	0.3	73.5	11.1*	6.6	45.8*	0.3	2.5
CC(=O)c1ccc(NC(=O)c2ccc([N+](=O)[O-])o2)cc1	-0.3	1.2	.	9.4*	6.1	26.3	18.8*	3.9
C[C@H]1CN([C@@H](C)CO)C(=O)Cc2cc(NC(=O)Cn3cnnn3)ccc2O[C@@H]1CN(C)S(=O)(=O)c1ccccc1	-0.4	-3.0	.	.	.	-4.4	.	.
CN1CCN(c2ccc(-c3cc(NC=O)c4ncc(-c5ccc(F)cc5)n4c3)cc2)CC1	-0.3	38.0*	.	10.5*	-2.8	-1.2	14.4*	11.7*
COc1cccc(S(=O)(=O)N[C@H]2CC[C@H](CCn3cc(-c4ccccc4)nn3)O[C@@H]2CO)c1	0.0	0.5	.	.	.	-12.5	.	.
C[C@@H]1CN([C@@H](C)CO)S(=O)(=O)c2ccc(-c3cccnc3)cc2O[C@H]1CN(C)Cc1ccccn1	-0.2	12.7	.	.	.	-1.4	.	.
Cc1cc(C(=O)N2CCC2(C)C(=O)NS(=O)(=O)c2cccc(Cl)c2)nn1C (stereo not drawn)	0.0	-5.1	.	8.1*	-2.8	-3.7	3.0	0.3
CCCNC(=O)C(=O)NCc1ccccn1	.	-4.6	-2.5	5.5	-5.3	.	.	.
C/C(N)=C(/C#N)C(=O)CSc1cc(C)c2cc(C)cc(C)c2n1	-0.3	-3.3	10.7	8.5*	0.7	-1.3	-2.0	-1.0
O=C(Cc1ccccc1)NCCc1ccc(Cl)cc1Cl	.	.	5.5	.	.	.	.	.
C#CCNC(=O)C[C@H]1C(=O)N(Cc2ccc(OC)cc2)C2=CCCCC[C@@]21C(=O)OC	.	.	.	-0.2	.	.	.	.
O=C(O)c1cccc(NC2=Nc3cccc4cccc2c34)c1	0.0	3.0	6.3	9.9*	0.4	26.5	10.4*	9.4*
COc1ccc(-n2c(CN3CCC(C(N)=O)CC3)nc3ccc([N+](=O)[O-])cc3c2=O)c(OC)c1	0.2	0.3	-6.5	8.0*	4.9	4.3	0.9	1.1
COc1ccc(-c2nn(-c3ccccc3)cc2/C=N/Nc2cccc(C(=O)O)c2)cc1	-1.4	0.8	41.1	9.1*	3.2	47.3*	-3.0	2.5
COc1cc(CNc2cccc(F)c2)cc(Br)c1O	0.0	3.4	0.1	9.2*	-1.5	-7.4	4.7	1.9
COc1cc(-c2ccc(=O)[nH]n2)ccc1OC(F)F	-0.2	-1.6	-39.3	8.1*	-19.4	-2.3	15.3*	3.0
CC1(NC(=O)c2ccc(C#Cc3cccc(F)c3)cn2)COC1	.	.	.	-2.9	.	.	.	.
C[C@@H]1CN([C@@H](C)CO)C(=O)c2cc(NS(=O)(=O)c3ccccc3)ccc2O[C@@H](C)CCCCO[C@H]1CN(C)C(=O)c1ccccc1	-0.2	-1.0	.	.	.	2.0	.	.
CCC1CCCN1Cn1cnc2c([nH]c3ccc(C)cc32)c1=O (stereo not drawn)	.	.	14.0	-1.0	0.7	.	.	.
CC(C)(C)C(=O)Nc1nnc(SCC(=O)Nc2ccc3c(c2)OCO3)s1	.	.	-1.6	13.4*	.	.	-5.3	2.4
CC(C)NC(=O)N(C)C[C@@H]1Oc2ncc(-c3ccccc3F)cc2C(=O)N([C@@H](C)CO)C[C@@H]1C	-0.1	-2.0	.	.	.	3.9	.	.
Cc1ccc(S(=O)(=O)N(C)C[C@@H]2Oc3c(NS(=O)(=O)c4ccccc4)cccc3C(=O)N([C@@H](C)CO)C[C@H]2C)cc1	-0.1	-0.6	.	.	.	-8.1	.	.
ClC(Cl)(c1nnnn1-c1ccccc1)c1nnnn1-c1ccccc1	.	.	-33.2	23.6*	-24.0	-13.5	-4.2	-0.8
O=C(Nc1nc(=O)[nH]s1)c1ccccc1	0.7	0.4	-7.6	-2.3	0.3	.	.	.
CCC(=O)N1Cc2cc(C(=O)NCCOC)nc(-c3cccc(-c4ccc(C#N)cc4)c3)c2[C@@H]1CCO	0.0	4.0	.	.	.	.	.	.
SMILES	FGF22 binding	MLL AF4-AF9 inh	MITF act	SMARCA2 activ	Wnt bcat act	esBAF inh	SMARCA2 conf	GAL4-VP16 Luc
C[C@H](O)[C@@H]1CN2CCc3c([nH]c4cccc(-c5ccccc5)c34)[C@@H]2C[C@@H]1N(C)C(=O)C1CCCCC1	.	.	.	9.7*	.	.	-2.6	-0.3
Cc1ccc2oc(C(=O)Nc3cc(C)on3)c(C)c2c1	-0.5	-4.6	21.1	9.4*	42.5*	36.9	8.2*	8.0*
CC(C)C(=O)Nc1sc2c(c1C#N)CCCCC2	.	.	.	12.2*	13.5	50.4*	1.7	1.7
Cc1cc2ccccn2c1C(=O)Nc1cccc(Cl)c1	0.1	1.6	-2.5	8.1*	0.0	.	4.9	3.4
CC(C)[C@H](NC(=O)Nc1ccc(Oc2ccccc2)cc1)C(=O)O	.	.	0.7	3.0	.	-7.0	.	.
CO[C@H](CN(C)C(=O)C1CC1)[C@H](C)CN(C(=O)Nc1ccc(C(F)(F)F)cc1)[C@@H](C)CO	0.1	-0.4	.	.	.	-0.4	.	.
CCNC(=O)C[C@H]1CC[C@@H]2[C@H](COC[C@H](O)CN2C(=O)c2cc(Cl)cc(Cl)c2)O1	-0.2	.	.	.	.	5.4	.	.
COc1cccc(NC(=O)/C=C/c2ccccc2[N+](=O)[O-])c1	0.5	3.0	56.5	10.5*	14.2	.	8.8*	14.9*
CN=c1scc(C)n1/N=C/c1ccc(O)c(O)c1O	.	.	-3.4	-4.9	.	12.6	.	.
O=c1cc(-c2ccc(O)cc2)oc2ccccc12	-0.1	-1.4	.	9.0*	3.0	57.9*	11.5*	9.0*
O=c1cc(-c2ccccc2)oc2cc(O)cc(O)c12	-0.1	-19.4	100.0*	8.5*	6.4	7.1	2.9	7.5*
CCCC(CCC)=NNC(=O)c1ccccc1F	0.3	0.7	5.9	8.2*	2.9	4.6	-1.2	0.7
CCC(=O)C1CCCN(C(=O)CCc2nnc(C3(c4ccc(Cl)cc4)CCC3)o2)C1 (stereo not drawn)	-0.1	0.6	44.1	8.8*	17.5	50.2*	4.2	5.2*
